Records with an inconclusive call do not appear. A call without a number means that no potency is given here. Unmarked numbers belong to inactive results. Activity calls are given as the source filed them. The call rests on the fitted dose curve; in most records, active means well fitted cell-killing curve with a large enough effect; inconclusive means small, poorly fitted or top-dose-only effect, or effect the other way; inactive means flat fitted curve, though single readings scatter.
Potency means the concentration at half of the fitted maximal effect.

The test concerns HeLa. Nature of the test: Primary qHTS to identify gynecologic anti-cancer compounds using libraries of approved drugs and bioactive compounds (AID 1345084). Further: nearly all actives have a fitted effect of over 55% in size. The note with it: Gynecologic cancer cell panel viability, ATPlite luminescence, 48 h; series mostly up to 57.5 µM. The text has this:
National Center for Advancing Translational Sciences [NCATS] Assay Overview: Chemotherapeutic drug responses vary from cancer to cancer and from patient to patient. These variations could be caused by a number of factors including patient genomic background, tumor mutations, tumor heterogeneity, and aspects of drug treatment. Chemotherapeutic drug resistance is also a common issue and can lead to ineffective treatment and patient death. Here we have profiled the cell killing effects of thousands of compounds to characterize the responses in three gynecological cancers, identify cancer-selective compounds, and understand the diversity of responses to these compounds from pan-cancer suppressors to single cell line selective compounds. In this assay, we screened a 7,914 compound drug library that included approved drug and bioactive compounds in six ovarian, three cervical, and […] placental cancer cell lines using the ATPlite assay for cell viability. […] The cervical cancer cell lines included HeLa, Ca Ski, and C-33 A. The placental cancer cell lines included JEG-3. HEK 293T cells were used as the control cell line to determine the selectivity index. ATPlite is a luminescence based assay reliant on the conversion of a luciferase substrate to light in the presence of ATP. As a cytotoxic compound will suppress growth and decrease the number of cells, the concentration of ATP will decrease, and less light signal will be detected in the well.
Assay Protocol Summary: 1,000 cells in 4 uL of media were dispensed into white, solid bottom 1536-well plates using a Multidrop Combi (Thermo Scientific). The Assay plates were incubated for 16 hours at 37 C with 5% CO2 in assay plates, followed by the addition of 23 nL of DMSO or drug dissolved in DMSO. Each compound was assayed in five concentrations (0.092, 0.46, 2.3, 11.5, and 57.5 uM), using the automated Wako 1536 Pin Tool workstation and incubated at 37 C with 5% CO2 48 hours. 4 uL of ATPlite, the ATP monitoring reagent, was then added to the each well of the assay plates using the Multidrop Combi reagent dispenser followed by incubation for 15 minutes at room temperature. The resulting luminescence was measured using the ViewLux plate reader.
As for `O[C@@H](CNC[C@H](O)[C@H]1CCc2cc(F)ccc2O1)[C@@H]1CCc2cc(F)ccc2O1`, the Potency entry was “inactive”.

`S=P(N1CC1)(N1CC1)N1CC1`: the Potency entry is “inactive”.

Regarding `CCC(C)(C)c1ccc(CC(C)CN2C[C@@H](C)O[C@@H](C)C2)cc1` (stereo not given in full), the Potency entry is “inactive”.

As to `CC(N)C12CC3CC(CC(C3)C1)C2` (stereo not given), the Potency entry is “inactive”.

Consider `Nc1[nH]c(=O)ncc1F`, for which the Potency result is “inactive”.

With `O=C(NCC1CN(c2ccc(N3CCOCC3=O)cc2)C(=O)O1)c1ccc(Cl)s1` (stereo not given), the Potency result is “inactive”.

For `CC(C)(Sc1cc(C(C)(C)C)c(O)c(C(C)(C)C)c1)Sc1cc(C(C)(C)C)c(O)c(C(C)(C)C)c1`, the Potency entry was “inactive”.

Turning to `CC(C)C[C@H](NC(=O)[C@H](CCc1ccccc1)NC(=O)CN1CCOCC1)C(=O)N[C@@H](Cc1ccccc1)C(=O)N[C@@H](CC(C)C)C(=O)[C@@]1(C)CO1`, the Potency is 0.794 µM (active).

For `COc1cc(NS(=O)(=O)c2ccc(N)cc2)nc(OC)n1`, the Potency entry was “inactive”.

With `N[C@@H](C(=O)N[C@@H]1C(=O)N2C(C(=O)O)=C(Cl)CS[C@H]12)c1ccccc1`, the activity change, negative = cytotoxicity was 2.57% [at 11.6 µM].

Consider `Cc1nnc(NS(=O)(=O)c2ccc(N)cc2)s1`, for which the Potency entry was “inactive”.

For the molecule `NNC(=O)c1ccncc1`, the Potency result was “inactive”.

As for `C[C@@H]1CN(c2c(F)c(N)c3c(=O)c(C(=O)O)cn(C4CC4)c3c2F)C[C@H](C)N1`, the Potency result is “inactive”.

In the case of `COc1cc2ncnc(Nc3cccc(Cl)c3)c2cc1OC`, the Potency entry is “inactive”.

For `Cc1ncc([N+](=O)[O-])n1CCO`, the Potency result is “inactive”.

In the case of `CCCc1nc(C)c2c(=O)[nH]c(-c3cc(S(=O)(=O)N4CCN(CC)CC4)ccc3OCC)nn12`, the Potency result is “inactive”.

Consider `COc1cc2c(Nc3ccc(Br)cc3F)ncnc2cc1OCC1CCN(C)CC1`, for which the Potency entry is “inactive”.

As for `C[C@]12C=CC(=O)C=C1CC[C@@H]1[C@@H]2C(=O)C[C@@]2(C)[C@H]1CC[C@]2(O)C(=O)CO`, the Potency result is “inactive”.

For the molecule `CN1CCN(c2c(F)cc3c(=O)c(C(=O)O)cn(CCF)c3c2F)CC1`, the Potency result is “inactive”.

For the molecule `C#CCN[C@@H]1CCc2ccccc21`, the Potency result is “inactive”.

For the molecule `CCN(C)C(=O)Oc1cccc([C@H](C)N(C)C)c1`, the Potency result was “inactive”.

Regarding `COc1ccc(-c2ccc3cc(C(=O)O)ccc3c2)cc1C12CC3CC(CC(C3)C1)C2`, the Potency entry was “inactive”.

Regarding `CN1CCN(c2c(F)cc3c(=O)c(C(=O)O)cn4c3c2OCN4C)CC1`, the Potency result is “inactive”.

Turning to `CNCC[C@H](Oc1cccc2ccccc12)c1cccs1`, the Potency result is “inactive”.

As for `N=C(N)c1ccc(OCCCCCOc2ccc(C(=N)N)cc2)cc1`, the Potency result was “inactive”.

For `CN(CCOc1ccc(CC2SC(=O)NC2=O)cc1)c1ccccn1` (stereo not given), the Potency result was “inactive”.

Turning to `CCOC(=O)c1ccc(OC(=O)CCCCCN=C(N)N)cc1`, the Potency entry was “inactive”.

With `COCCCOc1cc(C[C@@H](C[C@H](N)[C@@H](O)C[C@H](C(=O)NCC(C)(C)C(N)=O)C(C)C)C(C)C)ccc1OC`, the Potency entry is “inactive”.

`O=S(=O)(c1cccc2cnccc12)N1CCCNCC1`: the Potency entry is “inactive”.

As to `CCOC(=O)[C@H](CCc1ccccc1)N[C@H]1CCc2ccccc2N(CC(=O)O)C1=O`, the Potency entry is “inactive”.

On to `CCC(=O)O[C@]1(C(=O)CCl)[C@@H](C)C[C@H]2[C@@H]3CCC4=CC(=O)C=C[C@]4(C)[C@@]3(F)[C@@H](O)C[C@@]21C`, for which the Potency result was “inactive”.

With `O=S(=O)(O)CCS`, the Potency result is “inactive”.

For `CC(C(=O)O)c1ccc2c(c1)CC(=O)c1ccccc1S2` (stereo not given), the Potency entry is “inactive”.

For `Clc1ccccc1CN1CCc2sccc2C1`, the Potency entry is “inactive”.

`CN1CCCC(n2nc(Cc3ccc(Cl)cc3)c3ccccc3c2=O)CC1` (stereo not given): the Potency entry was “inactive”.

In the case of `Cc1noc(NS(=O)(=O)c2ccc(N)cc2)c1C`, the Potency result is “inactive”.

Turning to `COC(=O)Nc1nc2ccc(S(=O)c3ccccc3)cc2[nH]1` (stereo not given), the Potency was 2.82 µM (active).

With `CO[C@@H]1[C@@H](OC(N)=O)[C@@H](O)[C@H](Oc2ccc3c(O)c(NC(=O)c4ccc(O)c(CC=C(C)C)c4)c(=O)oc3c2C)OC1(C)C`, the Potency result is “inactive”.

As for `Cc1nnc(C(=O)NC(C)(C)c2nc(C(=O)NCc3ccc(F)cc3)c(O)c(=O)n2C)o1`, the Potency result is “inactive”.

With `COc1c(N2CCNC(C)C2)c(F)cc2c(=O)c(C(=O)O)cn(C3CC3)c12` (stereo not given), the Potency result is “inactive”.
